# Source: PubChem BioAssay
# Calls of active or inactive are those of the source.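 The calls were made as follows, unless noted: active = inhibition at or above 50% at 10 µM; inactive = inhibition below 50%.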
# Assay: inhibitors of Sendai virus-induced IRF3 signaling, primary screen, TLR/RLR signaling modifier project, cell-based, Sendai virus stimulus, luciferase, 10K MLSCN set (AID 602276);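 also: firefly luciferase from ISG56 promoter only with Renilla not read in this screen; 0% = Sendai virus plus DMSO and 100% = medium plus DMSO without virus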
# Settings: HEK293 RL24 IRF3 luciferase reporter, at 10 µM, active compounds read high
row,SMILES,inhibition
1,Cc1cc(C)n(-c2ccc(N3CCOCC3)nn2)n1,-5.9% (inactive)
2,O=C(Nc1ccc(S(=O)(=O)N2CCc3ccccc32)cc1)c1ccc2c(c1)OCO2,-3.74% (inactive)
3,Cc1ccc2occ(CN3CCN(c4ccccc4)CC3)c(=O)c2c1,15.8% (inactive)
4,Cc1ccc(S(=O)(=O)N2CCN(C(=O)CSC3CCCC3)CC2)c(C)c1,17.2% (inactive)
5,Nc1nonc1-n1nnc(C(=O)c2ccccc2)c1-c1ccccc1,10.9% (inactive)
6,COc1cc(C2c3c(n[nH]c3C)C(=O)N2c2ccc(C)cc2)ccc1O (stereo not given),3.65% (inactive)
7,CC(C)(C)n1nnnc1CN(Cc1ccco1)Cc1cc2cc3c(cc2[nH]c1=O)OCO3,15.5% (inactive)
8,COc1ccccc1N1CCN(S(=O)(=O)CC23CCC(CC2=O)C3(C)C)CC1 (stereo not given),9.34% (inactive)
9,CC1(C)CC(=O)C=C(NCCN2CCN(C(=O)Nc3ccccc3)CC2)C1,-1.55% (inactive)
10,Cc1ccccc1OCc1nnc(SCC(=O)NCc2ccccc2)n1C,12% (inactive)
11,CCN(CC(=O)O)S(=O)(=O)c1cc(Cl)ccc1Cl,-0.0466% (inactive)
12,COC(=O)C1CCN(C(=O)CN2C(=O)NC(CCc3ccccc3)C2=O)CC1 (stereo not given),-17.8% (inactive)
13,CCOC(=O)Cn1c(CN2CCOCC2)nc2c1c(=O)[nH]c(=O)n2C,15.2% (inactive)
14,CCc1cccc(NC(=O)CN(C)S(=O)(=O)c2cccc3nsnc23)c1,10.2% (inactive)
15,O=C(Cn1ncc2c(=O)oc3ccccc3c21)Nc1nc2ccccc2s1,15.6% (inactive)
16,Cn1c(SCc2ccccc2)nnc1C1CCCNC1 (stereo not given),10.3% (inactive)
17,Cc1c(NC(=O)c2ccc(COc3ccc4ccccc4c3)o2)c(=O)n(-c2ccccc2)n1C,-13.4% (inactive)
18,CCOc1ccccc1-n1c(SCC(=O)NCc2ccco2)nnc1-c1ccncc1,7.96% (inactive)
19,COc1ccc(/C=N/n2cnnc2SCc2ccc(OC)cc2)cc1,6.24% (inactive)
20,CCN(CCCNC(=O)C1CCCN(S(=O)(=O)c2cnc[nH]2)C1)c1ccccc1 (stereo not given),5.83% (inactive)

row,SMILES,inhibition
1,COc1cc(Cn2c(-c3nonc3N)nc3ccccc32)ccc1C,29.4% (inactive)
2,C(/CCc1ccccc1)=N\n1cnnc1,5.76% (inactive)
3,Clc1ccc(OCCCn2cncn2)cc1Cl,10.6% (inactive)
4,Cn1c(=O)c2c(nc(CN3CCc4ccccc4C3)n2Cc2cccc(Cl)c2)n(C)c1=O,19.5% (inactive)
5,c1ccc(N=P(c2nc3ccccc3o2)(N2CCOCC2)N2CCOCC2)cc1,3.09% (inactive)
6,CN1C(=O)C(O)(CC(=O)c2ccc(F)cc2)c2cc(Br)ccc21 (stereo not given),22.4% (inactive)
7,O=C(c1ccc(Br)cc1)N1CCN(S(=O)(=O)c2ccccc2)CC1,-3.58% (inactive)
8,O=C(CN1CCN(C2CCCCC2)CC1)Nc1ccccc1-c1ccccc1,2.95% (inactive)
9,CC1CCCC(N2CCN(C(=O)c3ccc(F)cc3)CC2)C1 (stereo not given),2.84% (inactive)
10,O=C(Nc1ccccc1C(=O)N1CCOCC1)c1cccc(S(=O)(=O)N2CCCC2)c1,2.51% (inactive)
11,O=C(Nc1cc(C(F)(F)F)ccc1Cl)C1CCN(c2nnc(-n3cccc3)s2)CC1,17.2% (inactive)
12,CC(C)c1ccc(C(O)c2cnc(C(C)C)n2C)cc1 (stereo not given),-10.5% (inactive)
13,CCOc1cccc(-c2nnc3n2N=C(c2cc(OC)ccc2OC)CS3)c1,19.6% (inactive)
14,CCOC(=O)N1CCC(N2C(=O)c3ccccc3C2Nc2cccnc2)CC1 (stereo not given),7.61% (inactive)
15,CCn1ncc(C2=NOC(C(=O)Nc3ccc4c(c3)OCO4)C2)c1C (stereo not given),-17.8% (inactive)
16,O=C(NCc1nc2ccccc2[nH]1)c1ccco1,-2.68% (inactive)
17,C=CCSc1nnc(Cc2c(C)[nH]c3ccccc23)o1,7.53% (inactive)
18,COCCn1c(CN2CCN(c3ccccc3F)CC2)nc2c1c(=O)n(C)c(=O)n2C,-11.5% (inactive)
19,O=C(Nc1cccc(NC(=O)c2ccco2)c1)c1ccc2c(c1)OCO2,7.09% (inactive)
20,CCOC(=O)N1CCN(Cc2nc3c(c(=O)[nH]c(=O)n3C)n2Cc2cc(C)ccc2C)CC1,19.2% (inactive)

# Assay: inhibitors of poly I:C-induced TLR3 signaling, primary screen, cell-based, poly I:C stimulus, luciferase, 10K MLSCN set (AID 602277;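 active = inhibition of the reporter signal at or above 50%; inactive = inhibition below 50%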)
# Settings: HEK293-TLR3 RL24 IRF3 luciferase reporter, at 10 µM, active compounds read high
row,SMILES,inhibition
1,Cc1cc(C)n(-c2ccc(N3CCOCC3)nn2)n1,-11.9% (inactive)
2,O=C(Nc1ccc(S(=O)(=O)N2CCc3ccccc32)cc1)c1ccc2c(c1)OCO2,-67.6% (inactive)
3,Cc1ccc2occ(CN3CCN(c4ccccc4)CC3)c(=O)c2c1,18.1% (inactive)
4,Cc1ccc(S(=O)(=O)N2CCN(C(=O)CSC3CCCC3)CC2)c(C)c1,14.9% (inactive)
5,Nc1nonc1-n1nnc(C(=O)c2ccccc2)c1-c1ccccc1,2.08% (inactive)
6,COc1cc(C2c3c(n[nH]c3C)C(=O)N2c2ccc(C)cc2)ccc1O (stereo not given),-2.36% (inactive)
7,CC(C)(C)n1nnnc1CN(Cc1ccco1)Cc1cc2cc3c(cc2[nH]c1=O)OCO3,16% (inactive)
8,COc1ccccc1N1CCN(S(=O)(=O)CC23CCC(CC2=O)C3(C)C)CC1 (stereo not given),25.6% (inactive)
9,CC1(C)CC(=O)C=C(NCCN2CCN(C(=O)Nc3ccccc3)CC2)C1,-0.835% (inactive)
10,Cc1ccccc1OCc1nnc(SCC(=O)NCc2ccccc2)n1C,23.6% (inactive)
11,CCN(CC(=O)O)S(=O)(=O)c1cc(Cl)ccc1Cl,-0.284% (inactive)
12,COC(=O)C1CCN(C(=O)CN2C(=O)NC(CCc3ccccc3)C2=O)CC1 (stereo not given),-13.6% (inactive)
13,CCOC(=O)Cn1c(CN2CCOCC2)nc2c1c(=O)[nH]c(=O)n2C,27.7% (inactive)
14,CCc1cccc(NC(=O)CN(C)S(=O)(=O)c2cccc3nsnc23)c1,8.03% (inactive)
15,O=C(Cn1ncc2c(=O)oc3ccccc3c21)Nc1nc2ccccc2s1,17% (inactive)
16,Cn1c(SCc2ccccc2)nnc1C1CCCNC1 (stereo not given),15.2% (inactive)
17,Cc1c(NC(=O)c2ccc(COc3ccc4ccccc4c3)o2)c(=O)n(-c2ccccc2)n1C,-61.2% (inactive)
18,CCOc1ccccc1-n1c(SCC(=O)NCc2ccco2)nnc1-c1ccncc1,21.5% (inactive)
19,COc1ccc(/C=N/n2cnnc2SCc2ccc(OC)cc2)cc1,0.256% (inactive)
20,CCN(CCCNC(=O)C1CCCN(S(=O)(=O)c2cnc[nH]2)C1)c1ccccc1 (stereo not given),7.07% (inactive)

row,SMILES,inhibition
1,COc1cc(Cn2c(-c3nonc3N)nc3ccccc32)ccc1C,53.2% (active)
2,C(/CCc1ccccc1)=N\n1cnnc1,0.464% (inactive)
3,Clc1ccc(OCCCn2cncn2)cc1Cl,-19.6% (inactive)
4,Cn1c(=O)c2c(nc(CN3CCc4ccccc4C3)n2Cc2cccc(Cl)c2)n(C)c1=O,-58.7% (inactive)
5,c1ccc(N=P(c2nc3ccccc3o2)(N2CCOCC2)N2CCOCC2)cc1,-19.6% (inactive)
6,CN1C(=O)C(O)(CC(=O)c2ccc(F)cc2)c2cc(Br)ccc21 (stereo not given),41.2% (inactive)
7,O=C(c1ccc(Br)cc1)N1CCN(S(=O)(=O)c2ccccc2)CC1,20% (inactive)
8,O=C(CN1CCN(C2CCCCC2)CC1)Nc1ccccc1-c1ccccc1,24.7% (inactive)
9,CC1CCCC(N2CCN(C(=O)c3ccc(F)cc3)CC2)C1 (stereo not given),43.9% (inactive)
10,O=C(Nc1ccccc1C(=O)N1CCOCC1)c1cccc(S(=O)(=O)N2CCCC2)c1,22.9% (inactive)
11,O=C(Nc1cc(C(F)(F)F)ccc1Cl)C1CCN(c2nnc(-n3cccc3)s2)CC1,9.28% (inactive)
12,CC(C)c1ccc(C(O)c2cnc(C(C)C)n2C)cc1 (stereo not given),-5.66% (inactive)
13,CCOc1cccc(-c2nnc3n2N=C(c2cc(OC)ccc2OC)CS3)c1,56.7% (active)
14,CCOC(=O)N1CCC(N2C(=O)c3ccccc3C2Nc2cccnc2)CC1 (stereo not given),-4.54% (inactive)
15,CCn1ncc(C2=NOC(C(=O)Nc3ccc4c(c3)OCO4)C2)c1C (stereo not given),-34% (inactive)
16,O=C(NCc1nc2ccccc2[nH]1)c1ccco1,-21.9% (inactive)
17,C=CCSc1nnc(Cc2c(C)[nH]c3ccccc23)o1,15% (inactive)
18,COCCn1c(CN2CCN(c3ccccc3F)CC2)nc2c1c(=O)n(C)c(=O)n2C,-9.11% (inactive)
19,O=C(Nc1cccc(NC(=O)c2ccco2)c1)c1ccc2c(c1)OCO2,-29.5% (inactive)
20,CCOC(=O)N1CCN(Cc2nc3c(c(=O)[nH]c(=O)n3C)n2Cc2cc(C)ccc2C)CC1,27.4% (inactive)
